Screening results: PubChem, Bradner/Qi Labs at DFCI
CBX7 inh – blocks human CBX7 binding to H3K27me3 peptide; AlphaScreen His6-CBX7 / biotin-H3K27me3 peptide binding; hits give low values; normalised signal (fraction of DMSO) (concentration not given with the values); 1.1% of 66,000 active; O95931; in the data active = normalised signal below about 0.5
Target sequence (O95931 whole entry, looked up): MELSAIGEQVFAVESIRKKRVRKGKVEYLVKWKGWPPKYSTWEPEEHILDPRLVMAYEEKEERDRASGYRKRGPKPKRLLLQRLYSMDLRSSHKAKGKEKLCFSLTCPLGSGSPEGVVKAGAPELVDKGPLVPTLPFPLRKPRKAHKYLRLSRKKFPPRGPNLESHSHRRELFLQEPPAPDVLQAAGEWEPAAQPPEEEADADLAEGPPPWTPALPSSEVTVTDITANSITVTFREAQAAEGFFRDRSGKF
Large screens that a line does not name were inactive. Many of the other results were omitted from the sample, so hits are more common in it than they were.

COc1ccc(-n2cnc3cc(NCc4cccc5ccccc45)ccc32)cc1	CBX7 inh 0.31
Cc1ccc2nc(-c3ccncc3)c(Nc3ccc4c(c3)OCO4)n2c1	none
COc1ccc(-c2cn(-c3ccc(F)cc3)c(SCC(=O)Nc3cccc(F)c3)n2)cc1OC	CBX7 inh 0.39
Cc1onc(-c2c(F)cccc2Cl)c1C(=O)Nc1ccccc1	none
CCN(Cc1ccccc1)S(=O)(=O)c1ccc(C(=O)Nc2nnc(COC)o2)cc1	none
O=C(Cn1nc(-c2ccc(Cl)cc2)ccc1=O)N1CCCCC1	none
COc1ccc(Nc2nc(-c3ccc(Cl)c(Cl)c3)cs2)cc1	none
CCC(C)NC(=O)c1cc(=O)[nH]c2ccc(S(=O)(=O)N3CCCCC3C)cc12 (configuration not stated)	none
CCOc1cccc(CNc2ccc3[nH]c(=O)[nH]c3c2)c1OCc1ccc(Cl)cc1	CBX7 inh 0.445
CCCCCCOc1ccc(C(=O)Nc2ccccn2)cc1	none
CCCCOc1ccc(-c2nc3ncccn3c2NC2CCCCC2)cc1	none
Cc1c(Cl)cccc1Nc1nc(-c2ccc(Cl)cc2)nc2ccccc12	none
CCCCCCc1cc(-c2[nH]ncc2-c2ccc(Br)cc2)c(O)cc1OC	none
COc1ccc(C(=O)Nc2c3c(nn2-c2ccc(OC)cc2)CSC3)cc1	none
CCc1nnc(NC(=O)c2ccc(S(=O)(=O)N(CCOC)CCOC)cc2)o1	none
CC(C(=O)NCc1ccc(F)cc1)n1ncc2ccccc21 (configuration not stated)	none
CC1CCN(c2nc3ccc(C(=O)NC4CCN(Cc5ccccc5)CC4)cc3s2)CC1	none
COc1ccc(-c2cn(-c3ccc(Cl)cc3)c(SCC(=O)Nc3cccc(C)c3)n2)cc1OC	none
COC(=O)c1c[nH]n2c(NC3CCCC3)c(-c3cccc(OC)c3)nc12	CBX7 inh 0.38
CCCn1c(=O)c(C(=O)NCc2cccnc2)c(O)c2ccccc21	none
Cc1ccc(-c2nc3ncccn3c2NC2CCCCC2)cc1	none
CCCCN(CC)S(=O)(=O)c1ccc(C(=O)Nc2nnc(COC)o2)cc1	CBX7 inh 0.062
Oc1cccc(-c2nc(-c3ccccc3)c(-c3ccccc3)[nH]2)c1	CBX7 inh 0.34
Cc1ccn2c(-c3csc(Nc4cccc(C(=O)O)c4)n3)c(C)nc2c1	none
Cc1ccn2c(NC3CCCC3)c(-c3ccncc3)nc2c1	none
CC(=O)Nc1ccc(Nc2nc(-c3c(C)nc4ccccn34)cs2)cc1	none
CCCn1c(=O)c(C(=O)NC(C)c2ccccc2)c(O)c2ccccc21 (configuration not stated)	CBX7 inh 0.28
COc1cccc(CNc2sc3c(c2C(=O)Nc2cc(OC)ccc2OC)CCCC3)c1	none
CCCC1CCC(c2nc(-c3ccc(OC(F)F)cc3)no2)CC1 (configuration not stated)	none
CCc1cc(-c2nc(-c3ccc(Cl)c(Cl)c3)cs2)ccn1	none
CCc1ccccc1NC(=O)c1cccc2c1C(=O)N(Cc1cccnc1)C2	none
CC(=O)Nc1nc(C)c(-c2csc(Nc3ccc(Cl)cc3)n2)s1	none
COCCN(CCOC)S(=O)(=O)c1ccc(C(=O)Nc2nnc(C3CC3)o2)cc1	none
COc1ccc(-c2cn(-c3ccc(F)cc3)c(SCC(=O)Nc3cc(F)ccc3F)n2)cc1OC	none
COc1ccc(CCNc2nc(-c3ccc(Cl)cc3)cs2)cc1OC	none
Cc1nnc(NC(=O)CSc2nnc(CNC(=O)COc3ccc(Cl)cc3)o2)s1	none
CCCCCn1c(=N)n(CC(O)COc2ccc(OC)cc2)c2ccccc21 (configuration not stated)	none
Cc1ccc(C)c(-c2[nH]c(-c3cccc(O)c3)nc2-c2ccccc2)c1	none
Cc1c(Cl)cccc1NS(=O)(=O)c1cnc[nH]1	none
CCCC1CCC(c2ccc(-c3noc(-c4ccc(O)c(F)c4)n3)cc2)CC1 (configuration not stated)	CBX7 inh 0.49
O=c1c(S(=O)(=O)c2ccc(F)cc2)c[nH]c2cc3c(cc12)OCO3	none
Cc1ccc2nc(-c3ccccn3)c(Nc3ccc4c(c3)OCCO4)n2c1	CBX7 inh 0.00102
O=c1[nH]c2ccccc2nc1Cc1ccccc1Cl	none
O=C(Nc1ccc(F)cc1F)C1=CCN(S(=O)(=O)c2ccc(F)cc2)CC1	none
COc1ccc(OC)c(NC(=O)c2c(NCc3ccncc3)sc3c2CCC(C)C3)c1 (configuration not stated)	none
COC(=O)c1c[nH]n2c(NC3CCCC3)c(-c3ccc(OC)cc3)nc12	CBX7 inh 0.11
COc1ccc(C(=O)NCc2nnc(SCC(=O)Nc3cc(C)on3)o2)cc1OC	none
CC1CCCCN1C(=O)c1ccc2c(c1)N(Cc1ccc(F)cc1)C(=O)c1ccccc1S2=O (configuration not stated)	none
CNCC(=O)Nc1c2c(nc3c1CCC3)CCCC2	CBX7 inh 0.49
Cc1ccc(C(C(=O)NC2CCCCC2)N2CCc3ccccc32)cc1 (configuration not stated)	none
c1ccc(-c2nc(-c3c[nH]c4ccccc34)[nH]c2-c2ccccc2)cc1	none
Cc1ccc(Cn2cnc3c(cnn3-c3ccccc3)c2=O)c(C)c1	none
COC(=O)c1c[nH]n2c(NC3CCCCCC3)c(-c3ccc(C)cc3)nc12	CBX7 inh 0.43
Cc1ccc(NC(=O)Cc2c(Sc3ccccc3)c3cc(C)ccc3n2C)cc1	none
O=C(CCCN1C(=O)c2cccnc2C1=O)Nc1ccc(Cl)c(C(F)(F)F)c1	none
Cc1ccn2c(NC(=O)COc3ccc(Cl)cc3Cl)c(-c3ccccc3)nc2c1	none
COc1ccc(OC)c(NC(=O)c2c(NCc3ccc(OC)c(OC)c3)sc3c2CCC3)c1	none
CCOC(=O)c1cnc2ccc(OC)cc2c1Nc1ccc(C)cc1C	none
Oc1cccc(-c2nc(-c3ccccc3)c(-c3ccc(F)cc3)[nH]2)c1	CBX7 inh 0.35
O=S(=O)(Nc1ccc(F)c(Cl)c1)c1cnc[nH]1	none
COC(=O)c1c[nH]n2c(=O)c(Cc3ccccc3F)c(C)nc12	none
Cc1ccc2[nH]c3c(c2c1)CCCC3NCc1ccc(F)cc1 (configuration not stated)	CBX7 inh 0.43
CCCCN(CC)S(=O)(=O)c1ccc2[nH]c(=O)cc(C(=O)NCc3cccc(OC)c3)c2c1	none
Cc1nc(C)c(-c2csc(Nc3ccc(Cl)cc3)n2)s1	none
CCOc1ccc(C2C(C(=O)Nc3ccccn3)=C(C)NC3=C2C(=O)CCC3)cc1 (configuration not stated)	none
COc1ccc(NC(=O)CSc2nccn2-c2ccc(OC)cc2)cc1	none
Cc1nc(N)sc1-c1csc(Nc2cccc(Cl)c2)n1	none
O=C(c1c[nH]c2ccc(S(=O)(=O)N3CCCCC3c3cccnc3)cc2c1=O)N1CCCC1 (configuration not stated)	none
O=c1[nH]c2ccc(NCc3ccc(OCc4ccc(Cl)cc4)cc3)cc2[nH]1	none
COc1cccc(OCC(O)CN2CCC(C)CC2)c1 (configuration not stated)	none
Cc1ccc2c(c1)c(=O)c(C(=O)c1ccccc1)cn2Cc1ccc(F)cc1	none
CCOc1ccc(-n2ccnc2SCC(=O)Nc2cc(Cl)ccc2OC)cc1	none
Cc1ccc(NC(=O)c2ccc3c(c2)N(Cc2cccc(Cl)c2)C(=O)c2ccccc2S3=O)cc1 (configuration not stated)	none
Cc1ccn2c(Nc3ccc4c(c3)OCO4)c(-c3ccccn3)nc2c1	CBX7 inh 0.0343
COc1cccc(Nc2nc(-c3ccccc3F)nc3ccccc23)c1	CBX7 inh 0.331
Cc1nc2ccccn2c1-c1csc(Nc2ccc(Br)cc2)n1	none
COc1cc(-c2nc(-c3ccc(C)c(C)c3)c(-c3ccccc3)[nH]2)cc2c1OCO2	none
Cc1cccc(CCNC(=O)CC2Sc3ccccc3NC2=O)c1 (configuration not stated)	none
Cc1sc(NC(=O)c2ccc(C#N)cc2)nc1-c1ccccc1	none
